Screening results: PubChem BioAssay, National Center for Advancing Translational Sciences (NCATS)
Pf growth 96h: inhibits malaria parasite growth, 96 h | AID 504834 | Potency, µM (doses to about 28.7 µM), for inactives: top-dose activity change, negative = inhibition, most hits filed as inhibitors | 320,000 compounds, 6.9% hits | P. falciparum luciferase reporter growth, 96 h; also: potency is read from the fitted curve at half-maximal effect; % is scaled to controls: 0 for no effect and ±100 for the full control effect
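Infected RBCs, 2% Hct / 0.05% parasitemia final; luciferase-reporter P. falciparum; cpd 96 h, 37 C, 5% CO2; luciferase detection reagent; luminescence.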
Cycloheximide cs: counter-screen for Shiga toxin inhibitors: cycloheximide protein synthesis inhibition. cell reporter, cycloheximide protein synthesis inhibition counterscreen. max response, %. 300,000 compounds, 12% hits. AID 2314; in the data active = max response mostly above about 13%, no sharp cut-off; inactive = mostly below about 14%; also: read at 38.3 µM for the half of the compounds with a filed dose; 0% is about no effect
Shiga inhibitor: Shiga toxin inhibition; 290,000 compounds, 9.2% hits; Vero cells, Shiga toxin protein synthesis inhibition reporter; AID 2315; inhibition, % at 38.7 µM; in the data active = inhibition mostly above about 28%, no sharp cut-off; inactive = mostly below about 43%; also: 0% is about no effect
Pf growth 48h: P. falciparum growth inhibition at 48 hours (one generation); P. falciparum luciferase growth in erythrocytes, 48 h; Potency, µM (doses to about 28.7 µM), for inactives: at the top dose activity change, negative = inhibition, usual class: inhibitors; 310,000 compounds, 5.9% hits; AID 504832; also: potency is read from the fitted curve at half-maximal effect; % is scaled to controls: 0 for no effect and ±100 for the full control effect
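First compound was added to culture medium, then infected red cells at 0.1% parasitemia and 2% hematocrit (final). After incubation at 37 C under 5% CO2, luciferase detection reagent was dispensed and light output recorded.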
Marburg entry inh: inhibitors of Marburg virus binding or cell entry; Marburg virus pseudotyped entry inhibition, cell reporter; 300,000 compounds, 1.8% hits; Potency, µM (series often up to 37.8 µM), for inactives: at the highest dose activity change, negative = inhibition, actives largely listed as inhibitors; calls by dose curve; tested in HEK293 cells; also: potency is read from the fitted curve at half-maximal effect; % is scaled to controls: 0 for no effect and ±100 for the full control effect
Lassa entry inh: inhibitors of Lassa virus binding or cell entry; Lassa virus pseudotype entry inhibition, cell reporter; Potency, µM (doses to about 37.9 µM), inactives show at the highest dose activity change, negative = inhibition, most hits filed as inhibitors; 300,000 compounds, 1.2% hits; AID 540256; calls by dose curve; tested in HEK293 cells; also: potency is read from the fitted curve at half-maximal effect; % is scaled to controls: 0 for no effect and ±100 for the full control effect; nearly all actives have a fitted effect of over 50% in size
* hit, by the source's call; i = inactive; ? = inconclusive; . = no result given; [ ] = dose if it differs, or a comment. An excerpt weighted towards active compounds, which were near 19% of everything screened. Unless noted, calls follow the shape of the dose curve; as a rule, active = well fitted inhibition curve with a large enough effect; inconclusive = small, poorly fitted or top-dose-only effect, or another doubt; inactive = no such curve, though single readings can be large or run the other way.

SMILES	Pf growth 96h	Cycloheximide cs	Shiga inhibitor	Pf growth 48h	Marburg entry inh	Lassa entry inh
CCOc1ccc(S(=O)(=O)N2CCC(C(=O)OC(C)C(=O)NC3CCCCC3C)CC2)cc1 (stereo not drawn)	13.1µM*	.	.	8.28µM*	-1.1%	-22.4%
CN1CCN(NC(=O)Nc2cccc(F)c2)CC1	?	10.9*	50.2	13.0%	-8.7%[46.1 µM]	10.6%[46.1 µM]
COC(=O)CNC(=O)Cn1cnc2sc(C)c(S(=O)(=O)N3CCN(c4ccccc4OC)CC3)c2c1=O	8.4%	-6.5	-6.9	8.8%	3.5%[46.1 µM]	20.9%
COc1cccc(CNn2cnnc2)c1O	34.1%	1.0	-11.3	54.9%	-14.7%[46.1 µM]	-7.3%
CCNC(=O)c1ccc(-n2nc(C(F)(F)F)c3c2CCCC3)cc1	7.38µM*	-3.1	-10.8	14.7µM*	-1.7%	1.1%
Cc1cc(C)c(S(=O)(=O)NC2CC(C)(C)NC(C)(C)C2)cc1C	-2.3%	-2.1	-4.8	6.3%	?	-18.3%[46.1 µM]
CCOc1ccc(CN2CCN(Cc3cccc4nonc34)CC2CCO)cc1 (stereo not drawn)	14.7µM*	-1.7	-7.4	17.5%	-8.9%[46.1 µM]	-10.5%
COc1ccc(OC)c(NC(=O)CS(=O)(=O)Cc2ccccc2)c1	4.1%	-1.2	-3.4	8.0%	-10.6%[46.1 µM]	-2.7%[46.1 µM]
COc1cccc(C(=O)N/N=C/c2ccc(OC)c(COc3ccccc3C(N)=O)c2)c1	?	57.0*	108.7*	?	.	.
CC(=O)Nc1ccc(NC(=O)C(C)OC(=O)C2CCC2)cc1 (stereo not drawn)	-3.7%	.	.	1.8%	?	10.9%[46.1 µM]
Cc1cc(Br)ccc1NC(=O)CN(C)Cc1cccs1	3.3%	27.9	48.3*	?	-18.5%[46.1 µM]	4.2%[46.1 µM]
Clc1cccc(CSc2nnc(-c3cccnc3)n2Cc2ccco2)c1	17.8%	-3.5	-4.9	?	-18.0%	-1.1%
CCOc1ccccc1CNCCO	-23.8%	2.9	-5.0	8.1%	22.2%	14.6%
COC(=O)[C@@H]1CC[C@H](C)[C@@H](c2ccc(C)cc2)N1C(=O)c1ccc(C=NO[C@H](C)c2cn([C@@H]3COC[C@@H]3O)nn2)cc1	.	.	.	.	3.7%[14.2 µM]	-17.4%[14.3 µM]
COCC(=O)OCC(=O)c1cc(C)n(-c2ccc(Br)cc2)c1C	?	-3.7	-6.1	-11.1%	-4.5%[46.1 µM]	-23.0%
C=CCn1c(SCc2c(C)noc2C)nc2sc3c(c2c1=O)CCCC3	2.08µM*	-3.8	-10.8	13.1µM*	20.6µM*	?
O=C(Cn1cnc2ccccc2c1=O)c1ccc(OC(F)F)cc1	4.3%	34.4*	57.1*	-8.0%	?	?
O=C(NCc1ccccn1)Nc1cccc(NC(=O)NCc2ccccn2)c1	?	5.0	12.2	2.6%	?	?
Cc1cc(C)cc(-n2c(N)c(C(=O)Nc3c(C)n(C)n(-c4ccccc4)c3=O)c3nc4ccccc4nc32)c1	2.94µM*	4.1	-4.4	11.8%	19.6%	1.7%
CC(=O)Nc1nc2ccc(-c3nc4ccccc4o3)cc2s1	61.9%	60.5*	54.1*	100.4%	?	?
CC(=O)Nc1ccc(S(=O)(=O)NCCSCc2ccccc2Cl)cc1	27.6%	-1.1	-9.1	-3.1%	?	?
COc1cccc(C(=O)COC(=O)c2ccc(NC(=O)c3ccccc3)cc2)c1	.	.	.	.	-17.2%	?
CC1CCc2c(nc3nc[nH]n3c2=O)C1 (stereo not drawn)	1.17µM*	-4.5	-16.4	.	2.0%	6.2%
COc1ccc(CNC(=O)c2cc(S(=O)(=O)N3CCCC3)cn2C)cc1	?	0.7	-7.1	49.5%	.	.
CC(C)CNC(=O)Cn1nc(C(F)(F)F)c2c1CCCC2	10.4µM*	-5.3	5.5	19.6%	?	19.4%[46.1 µM]
SMILES	Pf growth 96h	Cycloheximide cs	Shiga inhibitor	Pf growth 48h	Marburg entry inh	Lassa entry inh
Cc1nnc(SCc2ccc(F)cc2)s1	.	28.1*	55.2*	46.0%	3.5%	?
CNS(=O)(=O)c1ccc(NC(=O)Nc2cccc(F)c2)cc1	1.1%	32.0*	85.5*	7.3%	-12.1%	-1.4%[46.1 µM]
CCOC(=O)C1CCN(C(=O)C2CCN(c3nnc(-n4cccc4)s3)CC2)CC1	-28.3%	12.7	-4.2	?	.	.
O=C(CSc1nnc2scc(-c3ccccc3)n12)Nc1ccc2c(c1)OCCO2	.	-1.5	-1.7	-10.0%	7.5%	-0.9%
COc1ccc(C2C(C(C)=O)=C(C)Nc3ncnn32)cc1[N+](=O)[O-] (stereo not drawn)	4.15µM*	-1.1	3.6	-21.1%[0.00184 µM]	7.4%[46.1 µM]	1.9%[46.1 µM]
CCOc1ncccc1C(=O)OCC(=O)Nc1ccc2c(c1)CCC2	.	.	.	.	3.7%	29.3%
Cc1cc(C)c2c(N)c(C(=O)Nc3ccc(F)cc3)sc2n1	?	44.6*	91.8*	250.9%	.	.
COc1ccccc1/C=C/CN1CCCC(CO)(Cc2cccc(Cl)c2)C1 (stereo not drawn)	-1.6%	8.7	46.6*	?	12.6µM*	14.1µM*
Cc1cc(C)nc(N2CCC(C(=O)NNC(=O)c3ccccc3)CC2)n1	-16.1%	-3.5	-8.4	-19.4%	-11.9%[46.1 µM]	12.7%[46.1 µM]
CC(C)(C)C1=CC(O)(c2ccccc2)C=C(C(C)(C)C)C1=O	?	-2.4	-4.8	10.4µM*	.	.
Cc1ccc(NC(=O)CN(C)S(=O)(=O)c2cccs2)cc1F	44.3%	37.6*	75.2*	82.4%	-16.5%	-19.0%
CCC(C)C(=O)Nc1nc(C)c(-c2csc(Nc3ccc(Cl)cc3)n2)s1 (stereo not drawn)	9.28µM*	1.2	-11.0	13.1µM*	.	.
Cc1ccc(OCC(=O)N2CCN(C(=O)c3ccncc3)CC2)cc1	18.3%	-1.6	1.7	14.2%	.	.
COc1ccccc1OCCNC(=O)CN(c1cccc(C)c1)S(=O)(=O)c1ccccc1	-23.5%	-1.8	-6.4	14.7µM*	.	.
CCOc1ccc(OCCC(=O)N(CC)CC(=O)NCc2cccs2)cc1	5.0%	.	.	-18.7%	.	.
CN(CCc1ccccn1)C(=O)CC1C(=O)NCCN1Cc1ccc(-c2ccccc2)cc1 (stereo not drawn)	11.7µM*	1.1	11.3	?	-18.7%[46.1 µM]	-21.1%
CN(C)/C=N/c1cnc(C(=O)c2ccc(Cl)cc2)n1C	5.0%	44.5*	82.9*	131.0%	-8.9%	?
COc1cc(/C=C(\C#N)c2nc3ccccc3[nH]2)c([N+](=O)[O-])cc1OCc1ccccc1	12.9%	-0.4	25.6	2.62µM*	?	?
CCOc1ccc2nc(NC(=O)C3CCCO3)sc2c1 (stereo not drawn)	24.4%	0.9	23.6	-16.4%	?	?
O=C(CN(c1ccccc1)S(=O)(=O)c1ccccc1)N/N=C/c1ccco1	3.7µM*	-1.5	-8.5	6.5%	?	-5.5%
OCCN(CCO)c1nc(-c2ccccc2)nc2c1oc1ccccc12	20.3%	-2.8	-7.5	-26.2%	.	.
O=C1CC(c2ccc3c(c2)OCO3)c2ccc(O)cc2O1 (stereo not drawn)	.	-4.7	i	.	.	.
Cc1ccc2nc(-c3ccc(NC(=O)Cc4cccs4)cc3)[nH]c2c1	4.15µM*	30.1*	74.8	?	-20.9%	?
Nc1c(C(=O)NC2CCCC2)c2nc3ccccc3nc2n1CC1CCCO1 (stereo not drawn)	-18.7%	-3.0	-16.3	10.4µM*	?	-27.9%
CCCCCc1cc(=O)oc2c(C(CCN3CCCC(C)C3)c3cc(OC)c(OC)c(OC)c3)c(OC)cc(OC)c12 (stereo not drawn)	0.37µM*	-5.6	10.8	2.62µM*	.	.
CCC[N+]1(CC#CC(O)(c2ccccc2)C2CCCCC2)CCCCC1 (stereo not drawn)	-22.4%	1.3	-4.5	1.65µM*	7.5%	9.9%
